SMILES strings stand for the structures. For some of these results: Entries with a potency or affinity are not part of this list.

What all share (parameters): scale not given: direction of the effect not stated beside the values
Assay [1] addresses Protein translocase subunit SecA (Escherichia coli (strain K12)) (UniProt P10408). The assay can be described thus: Assay to Identify E. coli SecA ATPase Inhibitors. In kind it is functional. As to conditions: 30 µM.
Assay [2] deals with T1, Ubiquitin-activating enzyme e1, putative (Leishmania donovani (strain BPK282A1)) (UniProt E9BSI1).
T1 sequence (whole entry): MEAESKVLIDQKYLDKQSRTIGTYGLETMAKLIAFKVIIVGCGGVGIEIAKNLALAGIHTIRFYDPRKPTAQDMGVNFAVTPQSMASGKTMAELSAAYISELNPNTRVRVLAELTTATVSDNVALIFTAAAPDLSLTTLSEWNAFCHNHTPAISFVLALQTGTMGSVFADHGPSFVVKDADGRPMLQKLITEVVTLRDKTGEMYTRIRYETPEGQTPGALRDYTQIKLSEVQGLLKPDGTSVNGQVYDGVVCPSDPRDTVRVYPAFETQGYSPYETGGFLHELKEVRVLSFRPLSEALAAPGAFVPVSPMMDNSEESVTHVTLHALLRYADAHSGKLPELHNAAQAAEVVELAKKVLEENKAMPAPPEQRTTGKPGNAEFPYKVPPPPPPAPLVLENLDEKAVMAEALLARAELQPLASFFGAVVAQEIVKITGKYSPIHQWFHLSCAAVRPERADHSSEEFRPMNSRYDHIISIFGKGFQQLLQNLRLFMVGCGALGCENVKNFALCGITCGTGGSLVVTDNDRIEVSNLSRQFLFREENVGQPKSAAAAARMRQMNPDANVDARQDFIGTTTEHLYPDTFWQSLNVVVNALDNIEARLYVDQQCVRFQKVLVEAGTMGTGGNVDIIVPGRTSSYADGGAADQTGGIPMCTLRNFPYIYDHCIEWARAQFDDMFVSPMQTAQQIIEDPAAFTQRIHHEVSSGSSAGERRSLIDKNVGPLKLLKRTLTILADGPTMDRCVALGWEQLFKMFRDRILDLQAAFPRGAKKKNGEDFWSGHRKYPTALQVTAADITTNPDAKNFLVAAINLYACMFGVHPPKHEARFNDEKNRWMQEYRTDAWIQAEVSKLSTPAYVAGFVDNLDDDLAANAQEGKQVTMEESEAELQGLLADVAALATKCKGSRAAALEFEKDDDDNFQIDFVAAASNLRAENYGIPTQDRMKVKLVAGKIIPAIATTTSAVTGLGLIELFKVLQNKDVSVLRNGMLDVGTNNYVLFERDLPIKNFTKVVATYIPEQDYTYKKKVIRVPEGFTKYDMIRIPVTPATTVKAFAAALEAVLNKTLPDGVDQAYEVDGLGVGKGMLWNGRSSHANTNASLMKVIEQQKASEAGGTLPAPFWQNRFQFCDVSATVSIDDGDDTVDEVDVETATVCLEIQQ
The assay can be described thus: Leishmania donovani Ubiquitin Activating Enzyme (LdE1). In kind it is functional. As to conditions: 30 µM.

The target of assay [3] is AMP-activated protein kinase, AMPK (Homo sapiens) (UniProt P54646+O43741+P54619+Q9UGJ0+Q9Y478+Q13131+Q9UGI9). Briefly: AMP-dependent Kinase enzyme assay. An in vitro enzyme assay that detects ADP turnover that is directly proportional to AMPK activity. This uses naive AMPK that is activated during the assay with MK-8722. In kind it is functional. As to conditions: 30 µM.

The target in assay [4] is Sialic acid-binding Ig-like lectin 9 (Homo sapiens) (UniProt Q9Y336). The assay can be described thus: Hs-Siglec9 ALPHAscreen SOP 20170721. As to conditions: 10 µM.
Sialic acid-binding Ig-like lectin 9 (Homo sapiens), sequence (Q9Y336 whole entry): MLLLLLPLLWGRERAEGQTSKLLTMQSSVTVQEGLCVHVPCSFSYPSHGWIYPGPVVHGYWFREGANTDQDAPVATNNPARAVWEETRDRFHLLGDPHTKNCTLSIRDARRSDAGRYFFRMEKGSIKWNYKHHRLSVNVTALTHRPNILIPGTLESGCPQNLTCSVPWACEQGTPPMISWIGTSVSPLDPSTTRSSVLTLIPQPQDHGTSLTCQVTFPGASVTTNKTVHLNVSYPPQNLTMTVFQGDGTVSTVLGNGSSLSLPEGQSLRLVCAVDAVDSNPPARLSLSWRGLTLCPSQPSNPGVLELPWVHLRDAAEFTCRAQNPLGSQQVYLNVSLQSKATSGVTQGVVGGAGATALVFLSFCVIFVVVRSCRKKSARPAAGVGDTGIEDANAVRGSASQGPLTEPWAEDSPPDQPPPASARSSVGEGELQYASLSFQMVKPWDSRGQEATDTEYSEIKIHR
The subject of the next assay is Trypanosoma cruzi. The assay can be described thus: Trypanosoma cruzi phosphomannomutase and mannose-1-phosphate guanylyltransferase assay. The assay is classed as functional. As to conditions: 10 µM.
Assay [5] has as its target T2, Arginase-2, mitochondrial (Homo sapiens) (UniProt P78540).
T2 sequence (whole entry): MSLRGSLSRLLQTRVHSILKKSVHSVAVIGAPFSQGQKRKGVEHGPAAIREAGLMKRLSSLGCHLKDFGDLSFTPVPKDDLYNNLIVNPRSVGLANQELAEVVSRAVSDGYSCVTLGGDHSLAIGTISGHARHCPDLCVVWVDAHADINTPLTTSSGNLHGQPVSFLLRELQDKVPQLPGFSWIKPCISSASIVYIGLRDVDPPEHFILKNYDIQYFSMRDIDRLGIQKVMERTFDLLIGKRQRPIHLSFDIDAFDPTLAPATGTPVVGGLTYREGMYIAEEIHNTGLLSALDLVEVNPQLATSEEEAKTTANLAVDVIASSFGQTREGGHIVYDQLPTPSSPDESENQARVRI
The assay can be described thus: in vitro enzyme assay to detect the production of urea directly proportional to the activity of Arginase II. Further: in the data most compounds retested in dose-response had high values. The assay is classed as functional. Conditions: 33.3 µM.

The target of assay [6] is T3, Proteasome subunit beta (Trypanosoma cruzi) (UniProt O96673).
T3 sequence (whole entry): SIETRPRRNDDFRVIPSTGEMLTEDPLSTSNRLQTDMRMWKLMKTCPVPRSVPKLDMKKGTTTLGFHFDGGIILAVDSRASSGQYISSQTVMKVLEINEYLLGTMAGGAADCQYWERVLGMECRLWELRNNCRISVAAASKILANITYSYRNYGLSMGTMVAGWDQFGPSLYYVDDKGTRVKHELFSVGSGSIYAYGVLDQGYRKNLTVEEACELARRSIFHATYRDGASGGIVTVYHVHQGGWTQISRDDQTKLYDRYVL
The assay can be described thus: Trypanosoma cruzi proteasome chymotrypsin-like activity (TcProtChymo) assay. Further: in the data most compounds retested in dose-response had high values. Conditions: 9.37 µM. In kind it is functional.

For the next assay, the species on record is Homo sapiens. Briefly: To identify inhibition of the IFN signalling (Jak-Stat) pathway via expression of an eGFP reporter gene under the control of an IFN-stimulated response element (ISRE) containing MxA promoter. In kind it is functional. Conditions: 30 µM.
In assay [7] the target is T4, Tyrosyl-tRNA synthetase, putative (Trypanosoma cruzi (strain CL Brener)) (UniProt Q4DSP6).
T4 sequence (whole entry): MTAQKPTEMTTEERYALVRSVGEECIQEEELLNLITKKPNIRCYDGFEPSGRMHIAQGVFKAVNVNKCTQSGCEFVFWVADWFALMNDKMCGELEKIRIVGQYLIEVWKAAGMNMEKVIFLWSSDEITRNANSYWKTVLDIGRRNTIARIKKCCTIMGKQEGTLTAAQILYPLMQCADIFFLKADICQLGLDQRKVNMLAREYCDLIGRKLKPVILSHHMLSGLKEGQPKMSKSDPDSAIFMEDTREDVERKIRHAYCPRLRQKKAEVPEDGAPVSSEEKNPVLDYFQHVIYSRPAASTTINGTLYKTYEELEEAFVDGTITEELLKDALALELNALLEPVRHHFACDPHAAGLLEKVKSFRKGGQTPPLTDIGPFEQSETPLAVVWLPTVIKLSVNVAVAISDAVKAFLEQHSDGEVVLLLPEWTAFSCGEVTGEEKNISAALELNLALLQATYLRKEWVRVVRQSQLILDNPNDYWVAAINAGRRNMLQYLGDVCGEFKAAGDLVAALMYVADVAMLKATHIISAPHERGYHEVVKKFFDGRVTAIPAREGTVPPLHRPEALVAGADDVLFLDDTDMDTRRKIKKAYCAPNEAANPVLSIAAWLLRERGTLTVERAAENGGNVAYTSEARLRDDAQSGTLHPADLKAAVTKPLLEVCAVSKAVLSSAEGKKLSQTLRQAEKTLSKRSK
Briefly: Trypanosoma cruzi tyrosyl tRNA synthetase (TcYRS) _High Tyrosine SOP. Further: in the data most compounds retested in dose-response had high values. As to conditions: 30 µM. In kind it is functional.

In assay [8] the target is T4, Tyrosyl-tRNA synthetase, putative (Trypanosoma cruzi (strain CL Brener)). The assay can be described thus: Trypanosoma cruzi tyrosyl tRNA synthetase (TcYRS) SOP. The assay is classed as functional. Conditions: 30 µM.
For assay [9], the target named is Chromo domain-containing protein 1 (Saccharomyces cerevisiae (strain ATCC 204508 / S288c) (Baker's yeast)) (UniProt P32657). The assay can be described thus: ScCHD-1 Enzyme Inhibition Assay. Further: in the data most compounds retested in dose-response had high values. The assay is classed as functional. As to conditions: 30 µM.
Chromo domain-containing protein 1 (Saccharomyces cerevisiae (strain ATCC 204508 / S288c) (Baker's yeast)), sequence (P32657 whole entry, the tested form may be a part): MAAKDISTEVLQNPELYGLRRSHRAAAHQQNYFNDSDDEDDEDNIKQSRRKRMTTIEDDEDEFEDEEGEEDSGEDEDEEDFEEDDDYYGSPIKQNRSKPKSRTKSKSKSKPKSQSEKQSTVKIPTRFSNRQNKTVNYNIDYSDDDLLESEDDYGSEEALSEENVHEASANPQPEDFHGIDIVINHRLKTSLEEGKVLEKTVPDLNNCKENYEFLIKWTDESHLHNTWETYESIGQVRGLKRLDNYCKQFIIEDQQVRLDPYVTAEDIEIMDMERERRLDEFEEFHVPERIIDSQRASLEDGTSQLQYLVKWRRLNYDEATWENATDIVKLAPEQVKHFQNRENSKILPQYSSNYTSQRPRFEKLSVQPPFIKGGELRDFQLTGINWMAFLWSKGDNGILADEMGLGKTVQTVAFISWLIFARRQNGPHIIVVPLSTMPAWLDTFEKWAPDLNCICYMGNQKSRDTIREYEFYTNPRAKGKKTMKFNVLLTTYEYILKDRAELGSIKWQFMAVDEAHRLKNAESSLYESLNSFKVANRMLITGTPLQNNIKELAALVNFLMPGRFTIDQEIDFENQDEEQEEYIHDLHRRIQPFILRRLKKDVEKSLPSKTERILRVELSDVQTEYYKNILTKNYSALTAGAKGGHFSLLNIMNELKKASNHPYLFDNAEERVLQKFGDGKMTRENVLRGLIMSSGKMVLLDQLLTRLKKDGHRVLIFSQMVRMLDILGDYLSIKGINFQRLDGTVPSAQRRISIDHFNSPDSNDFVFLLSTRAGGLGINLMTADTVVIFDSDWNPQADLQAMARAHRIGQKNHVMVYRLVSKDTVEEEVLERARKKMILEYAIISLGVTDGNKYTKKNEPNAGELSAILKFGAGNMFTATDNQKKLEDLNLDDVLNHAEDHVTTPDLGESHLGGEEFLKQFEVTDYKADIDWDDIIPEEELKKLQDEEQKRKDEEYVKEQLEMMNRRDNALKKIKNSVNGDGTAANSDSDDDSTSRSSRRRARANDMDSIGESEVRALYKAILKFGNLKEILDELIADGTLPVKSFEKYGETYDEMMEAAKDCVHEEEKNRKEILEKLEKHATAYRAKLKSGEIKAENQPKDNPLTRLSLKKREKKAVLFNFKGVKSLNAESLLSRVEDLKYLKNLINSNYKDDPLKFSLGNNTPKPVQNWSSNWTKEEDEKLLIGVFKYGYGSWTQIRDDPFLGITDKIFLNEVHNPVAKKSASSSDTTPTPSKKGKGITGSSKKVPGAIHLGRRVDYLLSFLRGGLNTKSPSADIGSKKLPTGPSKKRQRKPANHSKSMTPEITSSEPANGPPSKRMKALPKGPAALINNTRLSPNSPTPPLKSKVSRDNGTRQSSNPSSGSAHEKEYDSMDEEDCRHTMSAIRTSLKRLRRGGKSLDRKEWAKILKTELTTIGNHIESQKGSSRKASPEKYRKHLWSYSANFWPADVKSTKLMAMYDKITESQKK

Protein translocase subunit SecA (Escherichia coli (strain K12)), sequence (P10408 whole entry): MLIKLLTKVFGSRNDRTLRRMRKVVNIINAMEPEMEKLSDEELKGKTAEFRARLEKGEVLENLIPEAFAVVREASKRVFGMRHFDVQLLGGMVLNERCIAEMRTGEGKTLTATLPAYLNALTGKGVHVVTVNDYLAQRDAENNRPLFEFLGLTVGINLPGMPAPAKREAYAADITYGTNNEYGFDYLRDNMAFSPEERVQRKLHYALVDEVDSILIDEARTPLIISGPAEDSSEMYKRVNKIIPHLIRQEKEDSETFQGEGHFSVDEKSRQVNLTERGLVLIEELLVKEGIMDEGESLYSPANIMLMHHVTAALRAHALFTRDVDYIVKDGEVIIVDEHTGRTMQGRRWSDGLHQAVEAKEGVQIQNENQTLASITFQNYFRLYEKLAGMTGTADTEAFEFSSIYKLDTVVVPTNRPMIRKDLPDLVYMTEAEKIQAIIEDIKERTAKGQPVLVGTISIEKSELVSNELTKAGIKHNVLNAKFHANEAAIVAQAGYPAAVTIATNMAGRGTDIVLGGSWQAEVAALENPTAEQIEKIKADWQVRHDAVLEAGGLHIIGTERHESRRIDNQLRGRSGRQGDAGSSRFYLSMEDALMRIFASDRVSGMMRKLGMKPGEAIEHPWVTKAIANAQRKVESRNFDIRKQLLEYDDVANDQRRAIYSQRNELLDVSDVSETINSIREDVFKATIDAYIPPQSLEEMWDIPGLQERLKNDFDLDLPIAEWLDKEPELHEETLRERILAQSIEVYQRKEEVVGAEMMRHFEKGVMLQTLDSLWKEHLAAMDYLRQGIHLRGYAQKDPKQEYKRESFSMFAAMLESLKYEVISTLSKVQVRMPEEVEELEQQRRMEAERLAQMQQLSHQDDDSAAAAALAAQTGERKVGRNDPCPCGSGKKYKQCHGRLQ

On to `CCC(CC)c1cc(C(=O)N2CCCC(n3cncn3)C2)on1` (stereo not drawn), for which the Percent Effect in [1] was -2.21%; in assay [2] it was -1.39%; in assay [3] it was -4.63%; in assay [4], 9.13%; in the assay with Trypanosoma cruzi, 3.6%; in [5] it was 22.5%. The Percent Effect in assay [6] is 11.9%; in the assay filed under Homo sapiens it was -8.85%; in [7] it was 1.05%; in assay [8], 5.13%; in assay [9], 0.586%.

As to `Cc1ccoc1-c1nnc(CNCC2CCCN2c2cccnn2)o1` (stereo not drawn), the Percent Effect was -6.58% in assay [1]; 0% in [2]; -0.825% in assay [3]; 2.96% in [4]; 1.98% in the assay with Trypanosoma cruzi; -0.798% in assay [5]. The Percent Effect in [6] was 9.33%; in the assay filed under Homo sapiens, 6.87%; in [7], 9.38%; in assay [8], 13.6%; in [9] it was 1.55%.

Turning to `COCCN(C)CCN1CC2(CCN(C(=O)C3CCOC3)CC2)OC1=O` (stereo not drawn), the Percent Effect in assay [1] is -4.65%; in assay [2], 18.2%; in assay [3] it was 9.58%; in assay [4], 7.65%; in the assay on Trypanosoma cruzi, 5.21%; in [5], -12.4%. Besides, the Percent Effect in [6] was 23.1%; in the assay filed under Homo sapiens, 6.21%; in assay [7], 7.53%; in assay [8] it was 18.5%; in assay [9], -7.01%.

Take `C=C1c2ccccc2C(=O)N1CCC(=O)N1CCNC(=O)C1`: the Percent Effect in [1] was -2.89%; in [2] it was 15.8%; in assay [3] it was -1.19%; in [4], 3.39%; with Trypanosoma cruzi it was -2.07%; in [5], 6.51%. Besides, the Percent Effect in assay [6] was 29.6%; in the assay listed under Homo sapiens, -7.94%; in assay [7] it was 6.37%; in assay [8], 17.1%; in assay [9], -3.42%.

In the case of `O=c1oc(-c2cccs2)nn1CC(O)c1ccccc1` (stereo not drawn), the Percent Effect in [1] was -3.18%; in assay [2] it was 8%; in [3], -5.55%; in assay [4], 2.71%; in the assay with Trypanosoma cruzi, 0.292%; in assay [5], -27.6%. In addition, the Percent Effect in [6] was 5.58%; in the assay filed under Homo sapiens it was 7.94%; in assay [7], 10.4%; in assay [8] it was 16.1%; in [9], -4.32%.

In the case of `Cc1cnn(CC2CCCN2Cc2nc3ccccc3n2C)c1` (stereo not drawn), the Percent Effect in assay [1] is -1.76%; in assay [2] it was -10.1%; in assay [3] it was -1.75%; in [4] it was 3.88%; with Trypanosoma cruzi, 8.4%; in assay [5] it was 1.9%. The Percent Effect in assay [6] is -1.23%; in the assay filed under Homo sapiens, -22.9%; in assay [7], 9.36%; in assay [8], 13.9%; in assay [9] it was -3.16%.

On to `O=C(CCn1ccc2cc(Br)ccc21)NCc1ccc(C(=O)O)cc1`, for which the Percent Effect is -5.12% in assay [1]; 2.63% in assay [2]; 11.6% in [3]; 0.438% in [4]; -3.02% with Trypanosoma cruzi; -3.55% in assay [5]. Moreover, the Percent Effect is 16.2% in assay [6]; 10.9% in the assay listed under Homo sapiens; -6.38% in assay [7]; -10.4% in [8]; -1.59% in assay [9].

As for `CN1CCCCC1c1ncc2c(n1)CCN(Cc1ccccc1Cl)C2` (stereo not drawn), the Percent Effect is 1.96% in assay [1]; -13.3% in assay [2]; 4.6% in assay [3]; 2.83% in assay [4]; 3.74% in the assay on Trypanosoma cruzi; 2.56% in [5]. Further, the Percent Effect in assay [6] was 18.9%; in the assay listed under Homo sapiens it was -3.83%; in [7] it was 19.1%; in assay [8], 14.1%; in assay [9], 1.52%.

Values taken from ChEMBL document CHEMBL3988442, “University of Dundee, Small-Polar-MMV Screening Library” (2021).
